# Source: the supplement of paper PMC10037445
# Over roughly 2,900 compounds, “NF-kB SEAP reporter activity, fold change vs agonist alone” has its median near 0.99; the highest 2% begin near 2.6. The list comes from a sample in which the highest values are over-represented; it also holds similar structures and randomly drawn compounds.
# Key:
# [1] = tested on: RAW-Dual; assay: NF-kB SEAP reporter activity, fold change vs agonist alone; higher = enhanced NF-kB activity
# How it was run: (§1)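 Cytotoxic wells were those whose IncuCyte confluency was below 70% of agonist controls in both mask sets. The cells were RAW-Dual macrophages at 50,000 cells/well in DMEM on 384-well plates, dosed with 50 nL of library stock by pin tool, stimulated with a PRR agonist 1 h later, and kept at 37 °C, 5% CO2 for 20 hours. IRF and NF-κB reporter activity, as fold change over agonist-alone wells, came from supernatant read by QuantiLuc luminescence and QuantiBlue absorbance, respectively.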
# [2] = tested on: RAW-Dual; assay: NF-kB SEAP reporter activity, fold change vs agonist alone; cytotoxicity flag (confluency mask): not cytotoxic; higher = enhanced NF-kB activity
# How it was run: as §1
# [3] = agonist: ODN 1826 (TLR9) 0.5 ug/mL
# [4] = agonist: Pam2CSK4 (TLR2/6) 0.1 ug/mL
# [5] = agonist: Pam3CSK4 (TLR2/1) 0.1 ug/mL
# [6] = library stock concentration (final ~1000-fold dilution): 10 mM, cytotoxicity flag (confluency mask): not cytotoxic, agonist: Imiquimod (TLR7) […]
# [7] = library stock concentration (final ~1000-fold dilution): 10 mM, cytotoxicity flag (confluency mask): not cytotoxic, agonist: MPLA (TLR4) […]
# [8] = library stock concentration (final ~1000-fold dilution): 10 mM water, cytotoxicity flag (confluency mask): not cytotoxic, agonist: Imiquimod (TLR7) […]
# [9] = library stock concentration (final ~1000-fold dilution): 10 mM water, cytotoxicity flag (confluency mask): not cytotoxic, agonist: MPLA (TLR4) […]
smiles,measurement,setting,value
Nc1ncnc2c1c(I)cn2C1OC(CO)C(O)C1O (configuration not stated),NF-kB SEAP reporter activity,"[1]; library stock concentration (final ~1000-fold dilution): 10 mM, cytotoxicity flag (confluency mask): cytotoxic (confluency <70% of control), agonist: Imiquimod (TLR7) […]",0.145
same,NF-kB SEAP reporter activity,"[1]; library stock concentration (final ~1000-fold dilution): 10 mM, cytotoxicity flag (confluency mask): cytotoxic (confluency <70% of control), agonist: MPLA (TLR4) […]",0.26
C=C1CCC(O)CC1=CC=C1CCCC2(C)C1CCC2C(C)CCCC(C)C (configuration not stated),NF-kB SEAP reporter activity,"[1]; library stock concentration (final ~1000-fold dilution): 1 mM, cytotoxicity flag (confluency mask): not cytotoxic, agonist: Imiquimod (TLR7) […]",1.17
same,NF-kB SEAP reporter activity,"[1]; library stock concentration (final ~1000-fold dilution): 1 mM, cytotoxicity flag (confluency mask): not cytotoxic, agonist: MPLA (TLR4) […]",0.651
C=C1CCC(O)CC1=CC=C1CCCC2(C)C1CCC2C(C)CCCC(C)C (configuration not stated) (library stock concentration (final ~1000-fold dilution): 1 mM),NF-kB SEAP reporter activity,[2]; agonist: LPS (TLR4) 0.1 ug/mL,0.593
same,NF-kB SEAP reporter activity,[2]; [3],1.12
same,NF-kB SEAP reporter activity,[2]; [4],1.12
same,NF-kB SEAP reporter activity,[2]; [5],1.27
O=C(O)CCN1C(=O)C(=Cc2ccc(-c3ccc([N+](=O)[O-])cc3)o2)SC1=S (library stock concentration (final ~1000-fold dilution): 10 mM),NF-kB SEAP reporter activity,[2]; agonist: LPS (TLR4) 0.1 ug/mL,0.807
same,NF-kB SEAP reporter activity,[2]; [3],0.649
same,NF-kB SEAP reporter activity,[2]; [4],0.104
same,NF-kB SEAP reporter activity,[2]; [5],0.296
O=C(O)CCN1C(=O)C(=Cc2ccc(-c3ccc([N+](=O)[O-])cc3)o2)SC1=S,NF-kB SEAP reporter activity,[1]; [6],0.675
same,NF-kB SEAP reporter activity,[1]; [7],0.731
COc1ccc(-c2ccc3c(N4CCOCC4)nc(N4CC(C)OC(C)C4)nc3n2)cc1CO (configuration not stated) (library stock concentration (final ~1000-fold dilution): 10 mM),NF-kB SEAP reporter activity,[2]; agonist: LPS (TLR4) 0.1 ug/mL,0.793
same,NF-kB SEAP reporter activity,[2]; [3],0.836
same,NF-kB SEAP reporter activity,[2]; [4],0.365
same,NF-kB SEAP reporter activity,[2]; [5],0.707
COc1ccc(-c2ccc3c(N4CCOCC4)nc(N4CC(C)OC(C)C4)nc3n2)cc1CO (configuration not stated),NF-kB SEAP reporter activity,[1]; [6],0.91
same,NF-kB SEAP reporter activity,[1]; [7],0.935
CCc1nn(CCCN2CCN(c3cccc(Cl)c3)CC2)c(=O)n1CCOc1ccccc1.Cl,NF-kB SEAP reporter activity,[1]; [7],0.878
Cl.O=c1n(CCCN2CCN(c3cccc(Cl)c3)CC2)nc2ccccn12,NF-kB SEAP reporter activity,"[1]; library stock concentration (final ~1000-fold dilution): 2 mM, cytotoxicity flag (confluency mask): not cytotoxic, agonist: Imiquimod (TLR7) […]",1.05
same,NF-kB SEAP reporter activity,"[1]; library stock concentration (final ~1000-fold dilution): 2 mM, cytotoxicity flag (confluency mask): not cytotoxic, agonist: MPLA (TLR4) […]",1.08
O=c1n(CCCN2CCN(c3cccc(Cl)c3)CC2)nc2ccccn12,NF-kB SEAP reporter activity,[1]; [6],2.36
same,NF-kB SEAP reporter activity,[1]; [7],2.42
Cl.O=c1n(CCCN2CCN(c3cccc(Cl)c3)CC2)nc2ccccn12 (library stock concentration (final ~1000-fold dilution): 2 mM),NF-kB SEAP reporter activity,[2]; agonist: LPS (TLR4) 0.1 ug/mL,1.15
same,NF-kB SEAP reporter activity,[2]; [3],1.04
same,NF-kB SEAP reporter activity,[2]; [4],1.1
same,NF-kB SEAP reporter activity,[2]; [5],1.37
O=c1n(CCCN2CCN(c3cccc(Cl)c3)CC2)nc2ccccn12 (library stock concentration (final ~1000-fold dilution): 10 mM),NF-kB SEAP reporter activity,[2]; agonist: LPS (TLR4) 0.1 ug/mL,2.72
same,NF-kB SEAP reporter activity,[2]; [3],1.65
same,NF-kB SEAP reporter activity,[2]; [4],1.15
same,NF-kB SEAP reporter activity,[2]; [5],1.22
CCc1nn(CCCN2CCN(c3cccc(Cl)c3)CC2)c(=O)n1CCOc1ccccc1.Cl (library stock concentration (final ~1000-fold dilution): 10 mM),NF-kB SEAP reporter activity,[2]; agonist: LPS (TLR4) 0.1 ug/mL,0.981
same,NF-kB SEAP reporter activity,[2]; [3],0.799
same,NF-kB SEAP reporter activity,[2]; [4],0.822
same,NF-kB SEAP reporter activity,[2]; [5],0.646
COc1nc(N)nc2c1ncn2C1OC(CO)C(O)C1O (configuration not stated),NF-kB SEAP reporter activity,[1]; [6],0.924
same,NF-kB SEAP reporter activity,[1]; [7],0.994
COc1nc(N)nc2c1ncn2C1OC(CO)C(O)C1O (configuration not stated) (library stock concentration (final ~1000-fold dilution): 10 mM),NF-kB SEAP reporter activity,[2]; agonist: LPS (TLR4) 0.1 ug/mL,1.43
same,NF-kB SEAP reporter activity,[2]; [3],0.996
same,NF-kB SEAP reporter activity,[2]; [4],1.08
same,NF-kB SEAP reporter activity,[2]; [5],1.23
CCOc1ccc(CC2NC(=O)CCSSCC(C(=O)N3CCCC3C(=O)NC(CCCN)C(=O)NCC(N)=O)NC(=O)C(CC(N)=O)NC(=O)C(C(C)O)NC(=O)C(C(C)CC)NC2=O)cc1 (configuration not stated) (library stock concentration (final ~1000-fold dilution): 10 mM water),NF-kB SEAP reporter activity,[2]; agonist: LPS (TLR4) 0.1 ug/mL,1.22
same,NF-kB SEAP reporter activity,[2]; [3],1.15
same,NF-kB SEAP reporter activity,[2]; [4],1.22
same,NF-kB SEAP reporter activity,[2]; [5],1.02
CCOc1ccc(CC2NC(=O)CCSSCC(C(=O)N3CCCC3C(=O)NC(CCCN)C(=O)NCC(N)=O)NC(=O)C(CC(N)=O)NC(=O)C(C(C)O)NC(=O)C(C(C)CC)NC2=O)cc1 (configuration not stated),NF-kB SEAP reporter activity,[1]; [8],0.981
same,NF-kB SEAP reporter activity,[1]; [9],1.06
COc1cc2c(cc1OC)C(=O)C(CC1CCN(Cc3ccccc3)CC1)C2.Cl (configuration not stated) (library stock concentration (final ~1000-fold dilution): 10 mM water),NF-kB SEAP reporter activity,[2]; agonist: LPS (TLR4) 0.1 ug/mL,1.35
same,NF-kB SEAP reporter activity,[2]; [3],1.16
same,NF-kB SEAP reporter activity,[2]; [4],1.28
same,NF-kB SEAP reporter activity,[2]; [5],1.29
COc1cc2c(cc1OC)C(=O)C(CC1CCN(Cc3ccccc3)CC1)C2.Cl (configuration not stated),NF-kB SEAP reporter activity,[1]; [8],0.84
same,NF-kB SEAP reporter activity,[1]; [9],1.08
CC(C)CC(NC(=O)C(Cc1ccccc1)CC(O)C(Cc1ccccc1)NC(=O)OC(C)(C)C)C(=O)NC(Cc1ccccc1)C(N)=O (configuration not stated),NF-kB SEAP reporter activity,[1]; [6],0.843
same,NF-kB SEAP reporter activity,[1]; [7],1.02
CC(C)CC(NC(=O)C(Cc1ccccc1)CC(O)C(Cc1ccccc1)NC(=O)OC(C)(C)C)C(=O)NC(Cc1ccccc1)C(N)=O (configuration not stated) (library stock concentration (final ~1000-fold dilution): 10 mM),NF-kB SEAP reporter activity,[2]; agonist: LPS (TLR4) 0.1 ug/mL,1.25
same,NF-kB SEAP reporter activity,[2]; [3],0.998
same,NF-kB SEAP reporter activity,[2]; [4],0.929
same,NF-kB SEAP reporter activity,[2]; [5],0.958
COC(=O)NC(C(=O)NC(Cc1ccccc1)C(O)CN(Cc1ccc(-c2ccccn2)cc1)NC(=O)C(NC(=O)OC)C(C)(C)C)C(C)(C)C.O=S(=O)(O)O (configuration not stated),NF-kB SEAP reporter activity,[1]; [6],2.01
same,NF-kB SEAP reporter activity,[1]; [7],1.56
COC(=O)NC(C(=O)NC(Cc1ccccc1)C(O)CN(Cc1ccc(-c2ccccn2)cc1)NC(=O)C(NC(=O)OC)C(C)(C)C)C(C)(C)C (configuration not stated),NF-kB SEAP reporter activity,[1]; [7],0.961
COC(=O)NC(C(=O)NC(Cc1ccccc1)C(O)CN(Cc1ccc(-c2ccccn2)cc1)NC(=O)C(NC(=O)OC)C(C)(C)C)C(C)(C)C.O=S(=O)(O)O (configuration not stated) (library stock concentration (final ~1000-fold dilution): 10 mM),NF-kB SEAP reporter activity,[2]; agonist: LPS (TLR4) 0.1 ug/mL,1.54
same,NF-kB SEAP reporter activity,[2]; [3],2.67
same,NF-kB SEAP reporter activity,[2]; [4],1.47
same,NF-kB SEAP reporter activity,[2]; [5],1.68
COC(=O)NC(C(=O)NC(Cc1ccccc1)C(O)CN(Cc1ccc(-c2ccccn2)cc1)NC(=O)C(NC(=O)OC)C(C)(C)C)C(C)(C)C (configuration not stated) (library stock concentration (final ~1000-fold dilution): 10 mM),NF-kB SEAP reporter activity,[2]; agonist: LPS (TLR4) 0.1 ug/mL,1.03
same,NF-kB SEAP reporter activity,[2]; [3],1.02
same,NF-kB SEAP reporter activity,[2]; [4],1.11
same,NF-kB SEAP reporter activity,[2]; [5],0.79
